An excerpt weighted towards active compounds, which were near 1.4% of everything screened.
PTHR1 ag: qHTS for PTHR1 Agonists: Primary Screen; HEK293 GP2 PTHR1 cells, GloSensor cAMP luminescence, 1 h; Potency, µM (highest dose often 115 µM), hits mostly activators; 0.075% of 410,000 active; AID 743266, 2014; further: nearly all actives have a fitted effect of over 55% in size
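HEK-293-derived GP2 cells expressing PTHR1 and a GloSensor cAMP reporter, 3,000/well, plated overnight, given luciferin plus IBMX (each 0.5 mM as added) for 1 h at 37 °C, then compound for 1 h at 37 °C. Luminescence was read after 15 min at room temperature.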
RXFP1 ag: qHTS Assay for Agonists of the Relaxin Receptor RXFP1. Relaxin receptor 1 (Homo sapiens), Q9HBX9. 0.3% of 370,000 active. Potency, µM (highest dose often 57.5 µM), usual class: activators. HEK293T-RXFP1 cAMP TR-FRET, 30 min; response scale: percent of porcine relaxin response, buffer zero; further: nearly all actives have a fitted effect of over 60% in size
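Agonist response is measured as cAMP accumulation in an RXFP1-transfected HEK293T line under PDE4 inhibition. Values are scaled between buffer-only and 29 nM porcine relaxin, and EC50s come from standard Hill equation fits.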
RXFP1 antag: qHTS Assay for Antagonists of the Relaxin Receptor RXFP1; Relaxin receptor 1 (Homo sapiens), Q9HBX9; HEK293-RXFP1, relaxin-stimulated cAMP HTRF, 30 min; hits give low values; activity change, negative = inhibition, % at 57.5 µM; 0.59% of 350,000 active; AID 1259400, 2018;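 active means activity change of -60% or lower, but not beyond a set lower limit; inconclusive means change between -60% and -40%, or beyond the set limit; inactive means change above -40%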
Glioma ERSR ind: qHTS for Inducers of the Endoplasmic Reticulum Stress Response (ERSR) in Human Glioma: qHTS | Potency, µM, hits mostly activators | 0.02% of 420,000 active | U87-MG GRP78 promoter luciferase reporter, 16 h | AID 602332, 2012; further: series mostly up to about 76 µM; nearly all actives have a fitted effect of over 35% in size
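ERSR induction read as luciferase luminescence (Bright-Glo, 10 min at room temperature) in stably transfected human U87-MG glioma cells exposed to compounds for 16 h, using GRP78 as sensor.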
hERG WT inh: qHTS for Inhibitors of KCHN2 3.1: Wildtype qHTS; Voltage-gated inwardly rectifying potassium channel KCNH2 (Homo sapiens), Q12809; 0.37% of 340,000 active; activity change, % at 1.84 µM; U2OS, BacMam KCNH2, thallium flux FluxOr; hits give low values;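 active means maximum activity change below -70%; inconclusive means maximum activity change between -70% and -50%; inactive means maximum activity change above -50%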
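U2OS cells were transduced with wild-type KCNH2 virus (2.03 x 10^8 / mL) for 4 h at room temperature, then cultured overnight at 37 C. Thallium flux was read with FluxOr dye. Rate constants were normalized to DMSO controls.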
KCNH2 3.1 inh: qHTS for Inhibitors of KCHN2 3.1: Mutant qHTS. Potassium voltage-gated channel subfamily H member 2, brain isoform KCNH2 3.1 (human). U2OS KCNH2 3.1, thallium flux FluxOr; hits give low values. activity change, % (tested at about 1.8 µM). 0.95% of 340,000 active;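 active means maximum activity change below -70%; inconclusive means maximum activity change from -70% to -50%; inactive means maximum activity change above -50%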;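 further: thallium influx rate constant from kinetic fluorescence after stimulation buffer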
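Normalized rate constant (relative to positive and negative DMSO controls) derived from a 2 min kinetic fluorescence read after stimulation; U2OS cells expressing the 3.1 isoform via virus at 1.77 x 10^8 /mL.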
Of the large screens only hits and unclear results are named; the others gave an inactive call; ! = a repeat was not active. Unless noted, the call rests on the fitted dose curve; in most records, active means well fitted curve in the direction sought with a large enough effect; inconclusive means small, poorly fitted or top-dose-only effect, or another doubt; inactive means no such curve, though single readings can be large; an effect the other way counts as inactive or inconclusive.

CC(Sc1nnc(-c2ccc(OC(F)F)cc2)o1)C(=O)NCC1CCCO1 (stereo unspecified)	none
Cc1cc(C)cc(C(=O)N(CCc2ccccc2)C2CC3CCC(C2)N3C)c1 (stereo unspecified)	KCNH2 3.1 inh -87.8
CCN1CCN(CCCNC(=O)Cn2nc(C)n3nc(-c4ccccc4)cc3c2=O)CC1	none
CCOC(=O)c1c(NC(=O)c2cc3n(n2)C(C(F)(F)F)CC(c2cccs2)N3)sc(C)c1C (stereo unspecified)	KCNH2 3.1 inh -78.3
COCCSc1nnc(NC(=O)CS(=O)(=O)c2ccc(C)cc2)s1	none
O=C(c1ccccc1)c1cc(Cl)ccc1N1C(=O)C=CC1=O	RXFP1 antag -63
CCN1CCN(Cc2ccc(NC(=O)c3ccc(C)c(NC(=O)C(=O)c4c[nH]c5ccccc45)c3)cc2C(F)(F)F)CC1	hERG WT inh -132!
CCc1cc(-c2onc(C)c2-c2cscn2)c(O)cc1OC	KCNH2 3.1 inh -89.5
O=C(CCCCCNc1nc(=S)[nH]c2ccccc12)NCCC1=CCCCC1	RXFP1 antag -63
Cc1nc(N2CCN(c3ccccn3)CC2)c2c(C)c(C(=O)Nc3ccccc3F)sc2n1	none
CCOC(=O)CC(=O)CSCC(=O)Nc1ccc(C)cc1	KCNH2 3.1 inh -75
FC(F)(F)c1cc(-c2ccco2)nc(-n2nc(C(F)(F)F)cc2C2CC2)n1	KCNH2 3.1 inh -142.7
CCCC[C@@H](CNC)NC[C@H](Cc1ccc(O)cc1)NCCc1ccc(OCC)cc1	KCNH2 3.1 inh -71 (no result: RXFP1 antag)
COc1ccc(O)c(/C=N/NC(=O)CCC(=O)Nc2ccc(F)cc2)c1	none
Cn1c(O)c(N=NC(=O)CNC(=O)/C=C/c2ccccc2)c2ccccc21	KCNH2 3.1 inh -184
COc1ccc(Cn2nnnc2C(c2ccc(C)cc2)N2CCN(C3CCCC3)CC2)cc1 (stereo unspecified)	KCNH2 3.1 inh -73
Cc1ccc(CN(Cc2ccco2)C(=O)COc2cc(C)c(Cl)c(C)c2)cc1	none (no result: RXFP1 antag, hERG WT inh, KCNH2 3.1 inh)
O=C(c1ccc(CS(=O)Cc2ccc(Cl)cc2)o1)N1CCN(c2ccccc2)CC1 (stereo unspecified)	none
CCCSc1ncc(Cl)c(C(=O)Nc2sc3c(c2C(=O)NCC)CCCC3)n1	none (no result: hERG WT inh, KCNH2 3.1 inh)
CCOC(=O)c1cnn(-c2ccccc2)c1NC(=O)c1ccccc1C	none
Cc1ccc(N2C(=O)/C(=C/c3cccnc3)SC2=S)cc1	none
Fc1ccccc1C1c2[nH]c3ccccc3c2CCN1Cc1cccn1-c1ncccn1 (stereo unspecified)	KCNH2 3.1 inh -70.7
CCn1c(=O)cc(OCC(=O)NCCCN2CCC(C)CC2)c2ccccc21	KCNH2 3.1 inh -76.7
CC(C)(C)Nc1c(-c2ccc(O)cc2)nc2ccc(Cl)cn12	none
COc1ccc(NC(=O)c2oc3ccccc3c2NC(=O)c2cc(=O)c3cc(Cl)ccc3o2)cc1	none (no result: hERG WT inh, KCNH2 3.1 inh)
OC(COc1ccccc1Cl)CN1CCN(CC(O)COc2ccccc2Cl)CC1 (stereo unspecified)	hERG WT inh inconclusive, KCNH2 3.1 inh -82
O=C(Nc1nnc(C2CC2)s1)C1Cc2ccccc2CN1C(=O)c1ccco1 (stereo unspecified)	none
Cc1[nH]c(=S)c(C#N)c(C)c1Cc1ccccc1	KCNH2 3.1 inh inconclusive
CC(C)N(C(=O)Cn1c(SCC(=O)NCc2ccc3c(c2)OCO3)nc2ccccc21)C(C)C	hERG WT inh -122
CCOC(=O)/C(=C/c1c(C)n(C)c2ccc([N+](=O)[O-])cc12)C(C)=O	Glioma ERSR ind inconclusive
O=C(Nc1ccc(F)cc1)c1ccc2c(=O)n(CC3CCCO3)c(=S)[nH]c2c1 (stereo unspecified)	RXFP1 antag -68, KCNH2 3.1 inh inconclusive
CC1(OC(=O)CCc2ccccc2)C(=O)C=C2C=C(c3ccc(C#N)cc3)N(C(CO)CO)C=C2C1=O (stereo unspecified)	none (no result: RXFP1 antag)
COc1ccc(C2CC(c3ccc(Cl)cc3)Nc3nc(NC(=O)c4ccco4)nn32)cc1 (stereo unspecified)	KCNH2 3.1 inh -71.4
O=C(NN=C1CCCC1)c1ccn[nH]1	hERG WT inh -135.7, KCNH2 3.1 inh -200.1
COC(=O)[C@@]12CCCCN1[C@H](c1ccc(-c3ccc(F)cc3)c(OC)c1)[C@H]1C(=O)N(C)C(=O)[C@H]12	KCNH2 3.1 inh -95 (no result: RXFP1 ag, RXFP1 antag)
Cc1ccc(NC(=O)CN2CCN(Cc3ccccc3)CC2)c(Br)c1	KCNH2 3.1 inh -87
COC(=O)c1sccc1NC(=O)CSCCc1ccncc1	none
CCOc1ccccc1N(CC(=O)NCCSc1ccccc1)S(C)(=O)=O	none
CCC1CC=CC2C1C(=O)N(Cc1ccccc1)C2c1ccc(C(F)(F)F)cc1 (stereo unspecified)	none (no result: PTHR1 ag, RXFP1 ag, RXFP1 antag, hERG WT inh, KCNH2 3.1 inh)
CCOC(=O)c1c(C)nc2sccn12	KCNH2 3.1 inh -95
COc1ccccc1N1CCN(C2CCCN(C(=O)CCC(=O)N(C)C)C2)CC1 (stereo unspecified)	none
O=C(CN(Cc1ccco1)S(=O)(=O)c1ccccc1)N/N=C/c1ccccc1C(=O)O	KCNH2 3.1 inh -104
CCCCNC(=O)c1cnn2c(C)c(Cc3c(C)cc(C)cc3C)c(C)nc12	RXFP1 antag -61 (no result: hERG WT inh, KCNH2 3.1 inh)
Cn1c(N2CCN(S(=O)(=O)c3ccc(Cl)cc3)CC2)nc2ccccc21	none
COc1ccc(C2=Nc3ccc(Br)cc3C(c3ccccc3)N2CC(=O)NN)cc1 (stereo unspecified)	KCNH2 3.1 inh -72.5
O=C(Nc1ccccc1N1CCN(C(=O)c2ccc(Cl)cc2)CC1)c1ccc2c(c1)OCO2	KCNH2 3.1 inh -82.3
Cc1ccc(C(=O)NCCN2C3=NC[C@H](Cc4ccc(O)cc4)N3C[C@H]2Cc2ccc(O)cc2)cc1Br	none (no result: RXFP1 antag)
COc1ccc(C[C@H]2CN3C(=NC[C@@H]3C(C)C)N2C[C@H](C)NC(=O)c2ccc(C)c(Br)c2)cc1	none (no result: RXFP1 antag)
COc1ccc(CCn2c(=N)c(C(=O)NCC3CCCO3)cc3c(=O)n4ccccc4nc32)cc1 (stereo unspecified)	hERG WT inh inconclusive, KCNH2 3.1 inh -86.2
Cc1ccc(-n2nnc3c(=O)oc4ccccc4c32)cc1	RXFP1 antag -89

High-throughput results as filed in PubChem.
